From PubChem BioAssay
Most compounds without a hit are left out; they make up all but 19% or so of the library.
DT40 TDP1 no CPT: qHTS for Inhibitors of human tyrosyl-DNA phosphodiesterase 1 (TDP1): qHTS in cells in absence of CPT; AID 686978, 2013; 15% of 420,000 active; DT40 Tdp1-/- hTDP1 cells, no CPT, ATP luminescence, 48 h; Potency, µM (series often up to 46.2 µM), without a hit: top-dose activity change, negative = growth inhibition, usual class: inhibitors; further: potency means the concentration at half of the fitted maximal effect; on the % scale 0 is the no-effect control and ±100 the full control effect; nearly all actives have a fitted effect of over 55% in size
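Stably hTDP1-transfected Tdp1-null chicken DT40 cells were treated with library compounds minus camptothecin and grown for at least 48 hr at 37 °C, after which cellular ATP was quantified by luminescence.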
HepG2 viability: HepG2 cytotoxicity, counter-screen for TGF-b inhibitors; HepG2 CAGA-GFP viability, ATP luminescence, 18 h; Potency, µM (top dose mostly 46.1 µM), inactives show at the top dose activity change, negative = cytotoxicity, most hits filed as cytotoxic; 0.76% of 410,000 active; further: potency means the concentration at half of the fitted maximal effect
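HepG2 CAGA-GFP cells (1000/well, DMEM with 1% FBS) received compound, then TGF-beta at 500 pg/mL final, and were incubated 18 hours at 37 degrees C. Viability was read by CellTiter-Glo luminescence. Media-only wells were set as complete cell-killing and DMSO as no toxicity.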
TGFb inhibitor: blocks TGF-b signaling. Potency, µM (doses to about 46.1 µM), for the others: top-dose activity, negative = inhibition, hits mostly inhibitors. AID 588855. 1.2% of 410,000 active. HepG2 CAGA-GFP TGF-b/SMAD3 reporter, GFP fluorescence, 18 h; TGF-beta stimulated, 500 pg/mL final; further: potency means the concentration at half of the fitted maximal effect; on the % scale 0 is the no-effect control and ±100 the full control effect; nearly all actives have a fitted effect of over 65% in size
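Inhibition of TGF-beta-driven CAGA-GFP reporter expression in HEPG2 cells is measured by cellular GFP fluorescence after 18 h stimulation with 500 pg/mL recombinant TGF-beta in 1% FBS medium at 37 degrees C.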
TDP1 block: inhibitors of human tyrosyl-DNA phosphodiesterase TDP1. 0.28% of 350,000 active. recombinant TDP1, AlphaScreen DNA substrate cleavage. Potency, µM (series often up to 130 µM), for inactives: top-dose activity change, negative = inhibition, most hits filed as inhibitors; further: potency means the concentration at half of the fitted maximal effect; on the % scale 0 is the no-effect control and ±100 the full control effect; nearly all actives have a fitted effect of over 40% in size
Target sequence (Q9NUW8 whole entry, looked up): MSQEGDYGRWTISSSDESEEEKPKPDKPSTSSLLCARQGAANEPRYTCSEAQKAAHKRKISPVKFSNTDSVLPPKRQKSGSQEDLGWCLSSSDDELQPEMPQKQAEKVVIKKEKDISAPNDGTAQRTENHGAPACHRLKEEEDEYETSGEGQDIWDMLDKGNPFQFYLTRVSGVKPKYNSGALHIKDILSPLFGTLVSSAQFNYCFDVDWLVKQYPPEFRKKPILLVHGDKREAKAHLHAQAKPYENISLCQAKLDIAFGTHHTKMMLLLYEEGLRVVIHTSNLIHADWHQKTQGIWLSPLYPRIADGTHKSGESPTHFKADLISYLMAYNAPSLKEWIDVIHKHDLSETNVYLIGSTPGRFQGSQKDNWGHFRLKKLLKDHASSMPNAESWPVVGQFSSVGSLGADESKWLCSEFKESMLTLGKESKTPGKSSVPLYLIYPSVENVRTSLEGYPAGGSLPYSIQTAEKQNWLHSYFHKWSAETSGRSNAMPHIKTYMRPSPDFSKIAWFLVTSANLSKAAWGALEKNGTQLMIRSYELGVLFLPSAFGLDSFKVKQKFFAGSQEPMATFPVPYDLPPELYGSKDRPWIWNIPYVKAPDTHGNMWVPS
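Compounds were preincubated with Tdp1 (1 nM final) for 15 min at room temperature before substrate (15 nM final) started a 5 min reaction; beads (10 ug/ml final) were then added for 10 min before AlphaScreen detection.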
TDP1 cell CPT: DT40-hTDP1 cell growth loss with CPT. chicken DT40 Tdp1-/-;hTDP1 cells + 20 nM CPT, ATP luminescence, 48 h. Potency, µM (series often up to 46.2 µM), for inactives: at the highest dose activity change, negative = growth inhibition, most hits filed as inhibitors. 12% of 420,000 active. AID 686979; further: potency means the concentration at half of the fitted maximal effect; on the % scale 0 is the no-effect control and ±100 the full control effect; nearly all actives have a fitted effect of over 55% in size
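Cell growth measured by CellTiter-Glo luminescence after a minimum 48 h, 37 C compound exposure with 20 nM CPT in Tdp1-knockout DT40 cells stably expressing hTDP1, seeded 400/well; qHTS titration format.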
IL1B secr inh: blocks inflammasome-driven IL-1 beta release. 4.7% of 360,000 active. activity change, % at 57.5 µM. THP-1 LPS/ATP IL-1B secretion, AlphaLISA, 16 h; stronger effect = lower value. AID 743279; in the data active means activity change below about -50%; inconclusive means mostly about -30% to -49%; further: on the % scale 0 is the no-effect control and ±100 the full control effect
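THP-1 cells pretreated 1 hr with compounds (up to 57.5 uM final), then stimulated with LPS (250 ng/mL final) plus ATP (1.25 mM final); secreted IL-1B measured by AlphaLISA after 16 hr, decreased signal indicating inhibition.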
Starred values were filed as active, the others as inactive; i = inactive; ? = inconclusive; . = no result given; [ ] = another dose, or the depositor's remark. Unless noted, the call rests on the fitted dose curve; in most records, active means well fitted curve in the direction sought with a large enough effect; inconclusive means small, poorly fitted or top-dose-only effect, or another doubt; inactive means no such curve, though single readings can be large; an effect the other way counts as inactive or inconclusive.

SMILES	DT40 TDP1 no CPT	HepG2 viability	TGFb inhibitor	TDP1 block	TDP1 cell CPT	IL1B secr inh
COCC(=O)N1CCC2(CCCN(Cc3cc(C(F)(F)F)cc(C(F)(F)F)c3)C2)CC1	?	.	.	.	1%	.
COc1ccc(CC(=O)Nc2ccc(F)c(Cl)c2)cc1S(=O)(=O)N1CCOCC1	?	10%	9%	2%	?	23
CC1CCCC(C)N1C(=O)CSc1nnc(-c2c[nH]c3ccccc23)o1 (stereo not given)	16µM*	-22%	-11%	1%	?	-16
COc1ccc(C(=O)Nc2nc3ccccc3s2)cc1OC	-10%	-15%	1%	6%	2%	-88*
Cc1ccc(CNC(=O)CCCn2c(=O)c3ccccc3n(Cc3ccccc3Cl)c2=O)cc1	?	0%	-3%	2%	-16%	.
CC(=O)C1=C(C)OC(N)=C(C#N)C1c1cccc([N+](=O)[O-])c1 (stereo not given)	?	-1%	4%	2%	?	5
O=c1c(-c2cccc(F)c2)nc2cncnc2n1Cc1ccc(F)cc1	-2%	.	.	.	14%	.
O=C(O)C(=O)Nc1cccc(-c2nn[nH]n2)c1	-5%	.	.	.	-1%	.
COc1ccccc1C(=O)N1CC(=O)Nc2ccc(C)cc2C1c1ccc(F)cc1 (stereo not given)	-20%	-35%	0%	.	-9%	-10
CN1CCN(NC(=O)c2cc(-c3ccc(Br)s3)nc3ccccc23)CC1	7.3µM*	-22%	?	9%	?	?
CCN(c1ccccc1)c1nc(N)nc(C#N)n1	?	19%	-1%	0%	?	.
Cn1c(=O)c2cc(NC(=S)NC3CC3)ccc2n1Cc1cccc(C(F)(F)F)c1	?	5%	46%	.	-23%	34
O=C(CCc1ccccc1)Nc1nnc(-c2ccc3c(c2)OCCO3)o1	-28%	-32%	-8%	4%	-29%	9
CCCN(C(=O)COC(=O)COc1c(C)cccc1C)c1c(N)n(Cc2ccccc2)c(=O)[nH]c1=O	-8%	47%	1%	.	-13%	23
CSc1nc(N)nc(SCC(=O)C23CC4CC(CC(C4)C2)C3)c1C#N	18µM*	-4%	?	3%[56.1 µM]	?	-21
COc1ccc(NC(=O)CN2CCN(CC(=O)Nc3ccccc3Cl)CC2)c(OC)c1	18µM*	4%	-14%	1%	18µM*	0
C=C(C(=O)O)c1ccc2ccccc2c1	9%	0%	3%	.	14%	.
O=C(CSc1nc2ccc(Cl)cc2[nH]1)NC1CCCC1	-30%	-6%	-20%	-7%	-16%	0
Clc1ccc(Cn2cnc3ccccc32)cc1	?	-6%	-27%	4%	?	-26
O=C(Nc1ccccc1Cl)c1c(F)c(F)c(F)c(F)c1F	-18%	-28%	0%	.	-11%	?
COc1ccc(NS(=O)(=O)c2ccc(-c3coc(C)n3)cc2)cc1OC	2.1µM*	-12%	-21%	2%	4.1µM*	?
COc1ccc(-n2cc(C(=O)NC(C)c3ccccc3)c3ccccc3c2=O)cc1 (stereo not given)	?	-27%	?	13%	18µM*	.
CC(C)(C(=O)N1CCC1(C)C(=O)Nc1ccccc1Br)c1ccccc1 (stereo not given)	?	-18%	-19%	.	?	0
CC(C)CN(CC(C)C)C(=O)COc1ccccc1C(N)=O	12µM*	-2%	0%	4%	?	0
CCOC(=O)[C@H](Cc1ccc(O)cc1)NC(=O)c1ccccc1	.	.	.	13%	.	.
SMILES	DT40 TDP1 no CPT	HepG2 viability	TGFb inhibitor	TDP1 block	TDP1 cell CPT	IL1B secr inh
Cc1ccc2[nH]c(=O)c3cc(C(=O)N(CCCOC(C)C)Cc4ccco4)sc3c2c1	12µM*	-21%	?	-1%	23µM*	22
NC(=O)c1ccsc1NC(=O)COC(=O)Cc1c[nH]c2ccccc12	16µM*	-25%	-6%	-5%	?	6
COc1ccc(S(=O)(=O)Nc2ccc3c(c2)CC(=O)N([C@@H](C)CO)C[C@@H](C)[C@@H](CN(C)Cc2ccccc2)O3)cc1	16µM*	-19%	?	2%	18µM*	-15
Clc1ccc(-c2nnc(-c3ccccc3)o2)cn1	2%	-1%	4%	.	3%	-1
COc1cccc(-n2nc(-c3ccnn3-c3ccc(C)cc3)c(=O)n(C)c2=O)c1	-28%	11%	5%	5%	?	-57*
COc1ccc(CNC(=O)C(C)OC(=O)CN2C(=O)COc3ccccc32)cc1 (stereo not given)	-6%	-2%	-3%	10%	-1%	-12
CCN1C(=O)[C@H]2[C@@H](c3ccc(C)cc3)N3C(=O)N(c4ccc(OC)cc4)C(=O)[C@@]3(C)[C@H]2C1=O	-4%	4%	21%	.	-1%	16
Cc1cc(NC(=O)Nc2nnc(N(C)C3CCCCC3)s2)ccc1Br	?	-2%	20%	3%	?	.
COc1c(C)cc(Br)cc1C(=O)Nc1cccc(-c2nc3ncccc3o2)c1	21µM*	-13%	-8%	-14%	21µM*	-21
COc1ccc(-c2nnn(CC(=O)N(Cc3cccs3)C(C)C(=O)NCCC(C)C)n2)cc1OC (stereo not given)	21µM*	-10%	13%	5%	15µM*	0
COC(=O)c1ccc(CSc2nnc3c(n2)[nH]c2ccccc23)cc1	-13%	35%	11%	3%	-10%	2
CN(C)S(=O)(=O)c1cccc(C(=O)Nc2cc(Cl)cc(Cl)c2)c1	18µM*	-35%	?	-4%	?	?
